Compounds with a hit are over-represented: about 4.5% of the library has one in this group of screens.
GDH-TPI inh: inhibits GDH-TPI coupling enzymes, artifact for Mtb FBA screen; GDH-TPI coupled enzyme counterscreen, NADH absorbance; inhibition, % at 4.8 µM; 360,000 compounds, 1.2% hits; AID 588335; in the data active = inhibition above about 30%
PfHsp40 rescue: restores yeast growth despite PfHsp40 toxicity; S. cerevisiae expressing PfHsp40, growth rescue, ATP luminescence; growth rescue, % at 12.5 µM; 340,000 compounds, 0.68% hits; in the data active = growth rescue above about 28%, passing the limit was not always enough;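 note: yeast W303a lacking pdr1 and pdr3 grown in galactose medium; growth measured after three days at 30 °C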
PrPC surface inh: inhibitors of human cell surface prion protein PrPC | inhibition, % at 13.8 µM | P04156 | 370,000 compounds, 0.43% hits | TR-FRET read-out; in the data active = inhibition above about 24%
PrP UTR inh: inhibition of PrP 5' UTR reporter expression | AID 488862 | inhibition, % (concentration not given with the values) | 340,000 compounds, 0.35% hits | cell-based PrP 5' UTR mRNA reporter, plate reader; in the data active = inhibition above about 52%
FBA Mtb inh: Mtb fructose-bisphosphate aldolase inhibition. P9WQA3. purified M. tuberculosis FBA, fluorescence read-out. inhibition, % at 1 µM. 360,000 compounds, 2.3% hits. AID 588726; in the data active = inhibition above about 27%
BJeLR viability: BJeLR cell viability loss; BJeLR (HRASV12) viability, CellTiter-Glo ATP luminescence, 48 h; 300,000 compounds, 0.17% hits; inhibition, % (concentration not given with the values); in the data active = inhibition above about 50%
PrPC confirm: cell surface PrPC inhibition, TR-FRET confirmation; shares compounds with PrPC surface inh; cell surface PrPC level; inhibition, % at 13.8 µM; 1,500 compounds, 65% hits; AID 743200; in the data active = inhibition above about 25%
LD9 cytotox: LD9 cell cytotoxicity, PrPc inhibitor counter-screen; shares compounds with PrPC surface inh; LD9 cells cytotoxicity, luminescence viability; inhibition, % at 13.8 µM; 1,500 compounds, 29% hits; AID 743201; in the data active = inhibition above about 9.5%
Hits are given with their value; i = inactive; nt = not tested or not shown.

SMILES	GDH-TPI inh	PfHsp40 rescue	PrPC surface inh	PrP UTR inh	FBA Mtb inh	BJeLR viability	PrPC confirm	LD9 cytotox
Cc1csc(NC(=O)c2cc3c(s2)CCCC3)n1	i	i	26.2	i	i	i	i	i
Cc1cc(/C=N\NC(=O)COc2cccc3cccnc23)c(C)n1-c1ccc(Br)cc1	i	i	i	i	i	nt	nt	nt
CCC(=O)N1CCN(c2nc(CC)nc3sc4c(c23)CCCC4)CC1	i	i	i	i	i	i	nt	nt
C=CCNC(=O)c1ccc(Cn2c(=S)[nH]c3cc4c(cc3c2=O)OCO4)cc1	i	i	54.4	i	i	i	35.3	i
CCC(C)NC(=O)CN1C(=O)C2CCCCN2C(=O)c2ccccc21 (stereo not given)	nt	nt	i	nt	nt	nt	nt	nt
CCOc1ccc(-n2nc3c(=S)[nH]nc(C)c3c2C)cc1	i	i	92	i	i	i	125	i
CS(=O)(=O)c1ncc(Cl)c(C(=O)Nc2ccc3ccccc3c2)n1	i	i	84.0	i	i	i	77.4	87.1
NCCCNc1nc(N)c([N+](=O)[O-])c(NC2CCCCC2)n1	i	i	66.4	i	i	i	78.8	24.7
Cc1ccc(N(C)S(=O)(=O)c2cc(-c3cnc(C4CC4)o3)ccc2C)cc1	i	i	i	i	i	i	nt	nt
Cc1ccc(Cc2c(-c3ccco3)nc3ccc(Br)cn23)cc1	nt	nt	33.7	nt	i	nt	57.4	i
Cc1ccc2nc(NC(=O)CSc3nc(=O)n(CCN(C)C)c4c3CCCC4)sc2c1	i	i	i	i	i	i	nt	nt
Cc1ccc(S(=O)(=O)Oc2ccccc2/C=N/O)cc1	i	i	i	i	i	i	nt	nt
C=CCOc1ccc(C2NC(=S)NC(C)=C2C(=O)c2ccccc2)cc1OC (stereo not given)	i	i	43.1	i	i	i	49.8	i
O=C(CSc1ccc([N+](=O)[O-])cn1)Nc1ccc2c(c1)OCCO2	i	i	41.2	i	i	i	i	i
O=C(COc1ccc2c3c(c(=O)oc2c1)CCC3)N1CCCCC1	i	i	i	i	i	i	nt	nt
C=CCNc1sc(C(=O)c2ccccc2)c(N)c1C#N	i	i	i	i	i	i	nt	nt
c1ccc2[nH]c(CSc3ncnc4c3oc3ccccc34)nc2c1	i	i	29	i	i	i	26	i
Cc1cc(NC(=O)COc2ccc3ccccc3c2Br)no1	i	i	80.5	i	i	nt	101.0	i
CCOC(=O)c1sc2ncnc(NCc3ccco3)c2c1C	i	i	24	i	i	i	i	15
O=C(O)CSc1ccnc2cc(Cl)ccc12	i	i	47.2	i	i	i	90.3	i
Cc1cc(Br)cn2c(Cc3ccsc3)c(-c3ccco3)nc12	nt	nt	30.1	nt	i	nt	43.5	i
CC(C)OC(=O)/C(=C\c1ccc2c(c1)c1ccccc1n2C)NC(=O)c1ccccc1	i	i	i	i	i	i	nt	nt
CCOc1ccc(-n2nc3c(SCCN4CCCC4)nnc(C)c3c2C)cc1	i	i	55	i	i	i	74	i
CNc1ncc(C(=O)c2ccc(Cl)cc2)s1	47	i	62	i	i	i	78	i
COc1ccc2c(c1)NC(=O)[C@@]2(CCN1C(=O)c2ccccc2C1=O)c1[nH]c2ccccc2c1CCN1C(=O)c2ccccc2C1=O	nt	nt	i	nt	nt	nt	nt	nt
SMILES	GDH-TPI inh	PfHsp40 rescue	PrPC surface inh	PrP UTR inh	FBA Mtb inh	BJeLR viability	PrPC confirm	LD9 cytotox
CCOC(=O)c1sc(-c2cccs2)nc1C	i	i	i	i	i	i	nt	nt
CC(C)C[C@H]1COc2cccc(F)c2S(=O)(=O)N1Cc1cn(Cc2ccc(F)cc2)nn1	nt	nt	i	nt	nt	nt	nt	nt
CCCCN=C(N)NC(=O)OCc1ccccc1	nt	nt	i	nt	nt	nt	nt	nt
CN(C)c1ccc(C#Cc2ccc3cc(CCCO)oc(=O)c3c2)cc1	i	i	i	i	i	nt	nt	nt
CCN(CC)CCCNc1cc(C(F)(F)F)c(C#N)c2nc3ccccc3n12	i	i	i	nt	i	i	nt	nt
CCn1cc(Cl)c(C(=O)Nc2ccccc2C(N)=O)n1	i	i	54.2	i	i	i	i	i
